Screening data deposited in PubChem BioAssay by several laboratories.
NALP1 inh = NALP1 inflammasome inhibitors in reconstituted yeast, colorimetric, S. cerevisiae, triplicate retest | AID 2071, 2009 | inhibition, % at 10 µM | S. cerevisiae NALP1/ASC/caspase-1 growth, X-gal OD620, 72 h | actives 0.61% (n = 280,000); in the data active = inhibition mostly above about 24%, no sharp cut-off; inactive = mostly below about 32%
PfHsp90 set2 = growth inhibition of PfHsp90-expressing yeast, primary screen, antimalarial PfHsp90 inhibitor project, S. cerevisiae, BacTiter-Glo luminescence, single point, set 2. BacTiter-Glo ATP, 48 h; yeast lacking PDR1 and PDR3 efflux regulators. inhibition, % at 9.4 µM. actives 0.32% (n = 310,000). AID 504621, 2011;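 active = every replicate shows inhibition above about 80%, whatever the replicate mean, limit read from the data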;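 note: 0% = DMSO neutral controls and 100% = 20 µM radicicol positive controls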
NALP3 yeast inh = NALP3 inflammasome inhibitors in reconstituted yeast, primary screen, luminescence, uHTS. AID 2825, 2010. inhibition, % at 10 µM. Yeast reconstituted NLRP3/ASC/caspase-1, beta-gal luminescence, 24 h. actives 0.39% (n = 330,000);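 active = inhibition of 50% or more; inactive = inhibition below 50%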;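 note: plate controls were induced DMSO wells for no effect and uninduced yeast grown without galactose for full effect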
tim10-1 inh = growth inhibitors of tim10-1 mutant yeast, primary screen, luminescence, uHTS. S. cerevisiae tim10-1 ts strain growth, BacTiter-Glo, 24 h. actives 2.2% (n = 330,000). inhibition, % at 20 µM. AID 463190, 2010;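 active = inhibition of at least 40%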;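 note: mutant grown at 25 °C; 0% = DMSO wells with yeast and 100% = wells holding no yeast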
tim23-1 inh = growth inhibitors of tim23-1 mutant yeast, primary screen, luminescence, uHTS; S. cerevisiae tim23-1 growth, BacTiter-Glo luminescence, 24 h; AID 463212, 2010; actives 1.3% (n = 330,000); inhibition, % at 20 µM;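 active = growth inhibition of the mutant yeast at or above 50%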;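 note: temperature-sensitive mutant grown at 25 °C; plate controls were DMSO-treated mutant yeast for no effect and medium wells lacking yeast for full effect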
TIM10 inh = growth inhibitors of isogenic TIM10 control yeast, primary screen, counter-screen for tim10-1 yeast inhibitor project, luminescence, uHTS; S. cerevisiae TIM10 strain growth, BacTiter-Glo luminescence, 24 h; inhibition, % at 10 µM; AID 463195, 2010; actives 1.4% (n = 330,000);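 active = inhibition of 40% or more at the single tested concentration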;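 note: wild-type TIM10 isogenic control strain grown at permissive 25 °C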
The depositor's hits bear a star; . = not tested or not shown. An excerpt weighted towards active compounds, which were near 4.1% of everything screened.

SMILES | NALP1 inh | PfHsp90 set2 | NALP3 yeast inh | tim10-1 inh | tim23-1 inh | TIM10 inh
CCCn1c(=O)c(C(=O)Nc2ncccc2C)c(O)c2ccccc21 | 33* | -15 | 10 | -13 | 7 | 7
O=C(c1cc2ccccc2o1)N1CCN(C/C=C/c2ccccc2)CC1 | 44* | 2 | 40 | 7 | 18 | 3
O=C(O)C[C@@H](CNC(=O)COc1ccc2ccc(=O)oc2c1)c1ccc(Cl)cc1 | 8 | -6 | 15 | -7 | 0 | -5
CSc1ncc(C(=O)Nc2cccnc2)c(C(F)(F)F)n1 | 32 | 12 | 0 | -8 | 2 | 4
COc1ccc(-n2cc(CNCCc3cnc[nH]3)c(-c3cccc(F)c3)n2)cc1 | 27* | -4 | 16 | 10 | 13 | -6
Cc1ccc(/C(N)=N/OC(=O)Cc2ccccc2)cc1 | 30 | -15 | 14 | 33 | 28 | 40
COc1cc(-c2nnc(COc3ccc4cc(Br)ccc4c3)o2)cc(OC)c1OC | 34 | -10 | 3 | 24 | 19 | 13
CCOCCc1nnc(NC(=O)CCC2CCCCC2)s1 | . | 3 | 1 | 17 | 30 | 14
COC(=O)Nc1ccc(S(=O)(=O)NC2CCCCC2)cc1 | 5 | -4 | 17 | 10 | 17 | 16
COc1ccc(-n2ncc3c2CC(C)(C)CC3NC(=O)c2cnc(C)cn2)cc1 (stereo not drawn) | 1 | 6 | 7 | 32 | 27 | 9
O=c1oc2ccccc2c(O)c1Cc1cc(Cl)c2cccnc2c1O | -6 | 90* | 3 | 19 | 8 | 5
C[C@H](CO)N1C[C@H](C)[C@@H](CN(C)C(=O)NC2CCCCC2)Oc2c(NC(=O)c3ccncc3)cccc2C1=O | . | 17 | 12 | -7 | -3 | 11
Cc1ccc(NC(=O)/C=C\C(=O)NCC(=O)O)cc1C | 57* | 28 | 5 | 23 | 17 | 15
O=C(O)/C(=C\c1ccc2ccccc2c1)c1cccc2ccccc12 | . | -22 | 17 | 23 | 31 | 28
O=C(O)C(c1ccccc1)N1C(=O)/C(=C/c2cccs2)SC1=S (stereo not drawn) | -9 | 5 | -5 | -12 | 16 | 6
O=S(=O)(c1ccccc1Br)N1CCN(c2ncccn2)CC1 | 36* | -15 | 42 | 15 | 35 | -6
Cc1ccn2c(NC(=O)c3cccs3)c(-c3ccccc3)nc2c1 | 31 | -27 | 11 | 1 | 22 | 13
COc1ccccc1NS(=O)(=O)c1ccc(C)c(C(=O)NCCCN2CCCC2=O)c1 | . | 7 | 11 | -3 | -8 | 3
O=S(=O)(c1ccc2nc(N3CCN(c4ccccc4F)CC3)ccc2c1)N1CCCCC1 | -2 | -4 | 9 | -7 | 0 | 7
CN(C(=O)Cn1nc(C(=O)O)c2ccccc2c1=O)C1(C#N)CCCCC1 | . | 9 | 5 | 3 | -2 | 11
Cc1ccc(S(=O)(=O)N2CCN(S(=O)(=O)N3CCOCC3)CC2)c(C)c1 | 43* | 7 | -2 | 2 | 13 | 4
CSc1ccccc1NC(=O)CN(C)C(=O)COc1cccc2cccnc12 | . | -15 | -2 | 1 | -2 | 1
Cc1ccc(NCc2nnc(SCC(N)=O)o2)c(C)c1 | 0 | . | 4 | 1 | 13 | 8
Nc1ccc2c(c1Cl)C(=O)c1ccc(N)c(Cl)c1C2=O | 8 | 6 | . | . | . | .
CCCc1[nH]nc2c1C(c1ccoc1)C(C#N)=C(N)O2 (stereo not drawn) | 58* | -30 | 5 | 25 | 43 | 32
SMILES | NALP1 inh | PfHsp90 set2 | NALP3 yeast inh | tim10-1 inh | tim23-1 inh | TIM10 inh
COc1ccc(N2CCN(c3c(S(=O)(=O)c4ccccc4)cnc4ccc(OC)cc34)CC2)cc1 | 34 | 104* | 17 | -23 | -2 | -56
O=C(CN1CCOCC1)N/N=C/c1ccco1 | -4 | -52 | 14 | 2 | 3 | 5
COC(=O)[C@]1(C)N[C@H](CN(C)C(C)=O)[C@@H]2C(=O)N(Cc3ccccc3)C(=O)[C@@H]21 | . | -6 | 4 | -2 | 6 | -10
c1ccc(N2CCN(c3ncccn3)CC2)cc1 | 26* | . | 46 | -32 | -10 | -13
O=C(Nc1ccc(-c2nc3cc(NC(=O)c4cccs4)ccc3o2)cc1)c1cccs1 | 12 | . | 37 | 6 | -14 | -22
c1ccc(-n2cc(CNCCc3cscn3)c(-c3ccc4c(c3)OCO4)n2)cc1 | 32* | -7 | 19 | 21 | 19 | 19
CCCCCCCCCCCC(=O)NC(C(=O)O)C(O)c1ccccc1 (stereo not drawn) | 27* | -7 | 0 | 23 | 20 | 16
COC(=O)c1[nH]c2c(c1C)C(=O)CCC2 | 33* | 1 | 8 | -17 | -10 | -20
CCN(CC(=O)Nc1ccccc1OC)C(=O)c1ccc2[nH]c3c(c2c1)CC(C)CC3 (stereo not drawn) | . | . | 20 | 17 | 40 | 27
COc1ccc(-n2ccnc(SCC(=O)NC3CCCC3)c2=O)cc1OC | . | -5 | 16 | -2 | 11 | 16
COc1ccc(Cl)cc1-c1nc(SCC(=O)NCC2CCCO2)n[nH]1 (stereo not drawn) | . | 12 | -3 | 10 | -14 | 5
Cc1sc2ncnc(N/N=C/c3ccccc3O)c2c1C | 122 | 101* | . | . | . | .
O=C(NCCO)/C(=C\c1ccc([N+](=O)[O-])o1)NC(=O)c1ccccc1 | 4 | 7 | 9 | 12 | 3 | 1
CCCCNc1c(-c2ccc(SC(C)CC)cc2)nc2cnccn12 (stereo not drawn) | . | 107* | 41 | -22 | 36 | -21
Cc1c(NC(=O)C(C)Sc2n[nH]c(N)n2)c(=O)n(-c2ccccc2)n1C (stereo not drawn) | 38* | 4 | 0 | -2 | -5 | 6
O=c1[nH]cc(F)c(=O)[nH]1 | 116* | -15 | . | . | . | .
CC(=NNc1nc2ccccc2o1)c1ncccn1 | . | 126* | . | . | . | .
O=C(Nc1ccccc1)C(Cl)C(=O)c1ccccc1 (stereo not drawn) | 5 | 106* | 4 | 33 | 33 | -22
Cc1cc(C)c(S(=O)(=O)Nc2cc(SCC(=O)O)c(O)c3ccccc23)cc1C | 49* | . | . | . | . | .
O=C(NC(=S)Nc1ccccc1)c1cc([N+](=O)[O-])ccc1N1CCOCC1 | 26* | 0 | 23 | 8 | 10 | 10
COc1ccc(C)cc1N=Nc1ccc(O)c2ncccc12 | 19 | 109* | . | . | . | .
